Test results: PubChem BioAssay AID1159580 (chemical genetic matrix, 2015)
Where “and” joins values, the source holds several entries; their conditions need not be identical. Equal values may be shown once. About 2,000 (36%) of roughly 5,500 compounds were called active. Another 18% or so got no clear call; they are omitted. Rule as the data show it: active = normalized growth mostly below about 0.91 (no sharp cut-off); inconclusive = no clear call, values can overlap the other calls; inactive = mostly above about 0.92. The list shows a part of the results.

Assay: chemical genetic growth profiling, strain panel (AID 1159580);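 also: tested at 20 µM; growth read once vehicle control cultures reached saturation at 30 °C; 1 = growth at the plate median or of vehicle wells; lower values mean less growth of the strain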
Conditions: growth OD

Measured: normalized growth

NC(N)=NC(=O)c1nc(Cl)c(N)nc1N
inactive: S. cerevisiae deletion strains, locus YKL009W, strain mrt4, hits give low values 1.03 | S. cerevisiae deletion strains, locus YKL068W, hits give low values 1 | S. cerevisiae deletion strains, locus YKL085W, strain MDH1 (second series), hits give low values 1.01 | S. cerevisiae deletion strains, locus YKL085W, strain MDH1, hits give low values 1.01 | S. cerevisiae deletion strains, locus YKL160W, strain elf1, hits give low values 1.02 | S. cerevisiae deletion strains, locus YKL190W, strain CNB1, hits give low values 0.994 | S. cerevisiae deletion strains, locus YKR001C, strain vps1, hits give low values 1.02 | S. cerevisiae deletion strains, locus YKR026C, strain gcn3, hits give low values 1.03 | S. cerevisiae deletion strains, locus YKR091W, strain srl3, hits give low values 1.03 | S. cerevisiae deletion strains, locus YLL001W, strain dnm1, hits give low values 1.02 | S. cerevisiae deletion strains, locus YLL026W, hits give low values 1.02 | S. cerevisiae deletion strains, locus YLL041C, strain sdh2, hits give low values 1 | S. cerevisiae deletion strains, locus YLR027C, strain aat2, hits give low values 1.02 | S. cerevisiae deletion strains, locus YLR039C, strain RIC1, hits give low values 1.31 | S. cerevisiae deletion strains, locus YLR058C, strain SHM2, hits give low values 1.01 | S. cerevisiae deletion strains, locus YLR102C, strain apc9, hits give low values 1 | S. cerevisiae deletion strains, locus YLR113W, strain HOG1, hits give low values 1.03 | S. cerevisiae deletion strains, locus YLR221C, strain rsa3, hits give low values 1.03 | S. cerevisiae deletion strains, locus YLR258W, strain gsy2, hits give low values 1.02 | S. cerevisiae deletion strains, locus YLR262C, strain YPT6 (second series), hits give low values 1.02 | S. cerevisiae deletion strains, locus YLR268W, strain sec22, hits give low values 1.05 | S. cerevisiae deletion strains, locus YLR320W, strain mms22, hits give low values 1.01 | S. cerevisiae deletion strains, locus YLR330W, strain CHS5, hits give low values 1.01 | S. cerevisiae deletion strains, locus YLR342W, strain FKS1 (second series), hits give low values 0.893 | S. cerevisiae deletion strains, locus YLR342W, strain FKS1, hits give low values 1.03 | S. cerevisiae deletion strains, locus YLR357W, strain rsc2, hits give low values 1.02 | S. cerevisiae deletion strains, locus YLR370C, strain arc18, hits give low values 1.01 | S. cerevisiae deletion strains, locus YLR371W, strain rom2, hits give low values 1.03 | S. cerevisiae deletion strains, locus YLR384C, strain iki3, hits give low values 1.03 | S. cerevisiae deletion strains, locus YLR418C, strain cdc73, hits give low values 0.94 | S. cerevisiae deletion strains, locus YML016C, strain PPZ1, hits give low values 1.01 | S. cerevisiae deletion strains, locus YML032C, strain rad52, hits give low values 1.01 | S. cerevisiae deletion strains, locus YML120C, strain ndi1, hits give low values 1.01 | S. cerevisiae deletion strains, locus YML124C, strain tub3, hits give low values 1.02 | S. cerevisiae deletion strains, locus YMR058W, strain fet3, hits give low values 1.01 | S. cerevisiae deletion strains, locus YMR078C, strain ctf18, hits give low values 1.02 | S. cerevisiae deletion strains, locus YMR125W, strain sto1, hits give low values 1.02 | S. cerevisiae deletion strains, locus YMR129W, hits give low values 1 | S. cerevisiae deletion strains, locus YMR205C, strain PFK2, hits give low values 1.02 | S. cerevisiae deletion strains, locus YMR223W, strain ubp8, hits give low values 1.01 | S. cerevisiae deletion strains, locus YMR231W, strain pep5, hits give low values 1.02 | S. cerevisiae deletion strains, locus YMR307W, strain GAS1, hits give low values 1.02 and 0.992 | S. cerevisiae deletion strains, locus YNL067W, strain RPL9B, hits give low values 1 | S. cerevisiae deletion strains, locus YNL071W, strain lat1, hits give low values 1.01 | S. cerevisiae deletion strains, locus YNL128W, strain TEP1, hits give low values 0.981 | S. cerevisiae deletion strains, locus YNL153C, strain GIM3, hits give low values 1 | S. cerevisiae deletion strains, locus YNL175C, strain NOP13, hits give low values 0.994 | S. cerevisiae deletion strains, locus YNL183C, strain NPR1, hits give low values 0.948 | S. cerevisiae deletion strains, locus YNL197C, strain WHI3, hits give low values 0.992 | S. cerevisiae deletion strains, locus YNL209W, strain ssb2, hits give low values 1 | S. cerevisiae deletion strains, locus YNL224C, strain SQS1, hits give low values 1 | S. cerevisiae deletion strains, locus YNL233W, strain BNI4, hits give low values 1 | S. cerevisiae deletion strains, locus YNL248C, strain rpa49, hits give low values 1.03 | S. cerevisiae deletion strains, locus YNL250W, strain rad50, hits give low values 1.02 | S. cerevisiae deletion strains, locus YNL271C, strain bni1, hits give low values 1.03 | S. cerevisiae deletion strains, locus YNL298W, strain CLA4, hits give low values 1.02 | S. cerevisiae deletion strains, locus YNL307C, strain MCK1, hits give low values 1.01 | S. cerevisiae deletion strains, locus YNL322C, strain KRE1 (second series), hits give low values 1.02 | S. cerevisiae deletion strains, locus YNL322C, strain KRE1, hits give low values 1.01 | S. cerevisiae deletion strains, locus YNR049C, strain mso1, hits give low values 1.02 | S. cerevisiae deletion strains, locus YNR052C, strain pop2, hits give low values 1.01 | S. cerevisiae deletion strains, locus YOL006C, strain TOP1, hits give low values 0.949 | S. cerevisiae deletion strains, locus YOL012C, strain htz1 1.27 | S. cerevisiae deletion strains, locus YOL147C, strain pex11, hits give low values 1.02 | S. cerevisiae deletion strains, locus YOR001W, strain rrp6, hits give low values 1.03 | S. cerevisiae deletion strains, locus YOR061W, strain CKA2, hits give low values 1.01 | S. cerevisiae deletion strains, locus YOR069W, strain VPS5, hits give low values 1 | S. cerevisiae deletion strains, locus YOR070C, strain gyp1, hits give low values 1.01 | S. cerevisiae deletion strains, locus YOR080W, strain dia2, hits give low values 1.04 | S. cerevisiae deletion strains, locus YOR083W, strain WHI5 (second series), hits give low values 1.01 | S. cerevisiae deletion strains, locus YOR083W, strain WHI5, hits give low values 1.04 | S. cerevisiae deletion strains, locus YOR106W, strain vam3, hits give low values 0.997 | S. cerevisiae deletion strains, locus YOR136W, strain idh2, hits give low values 1.04 | S. cerevisiae deletion strains, locus YOR144C, strain elg1, hits give low values 1.01 | S. cerevisiae deletion strains, locus YOR184W, strain ser1, hits give low values 1.05 | S. cerevisiae deletion strains, locus YOR231W, strain MKK1, hits give low values 0.998 | S. cerevisiae deletion strains, locus YOR265W, strain rbl2, hits give low values 1.02 | S. cerevisiae deletion strains, locus YOR270C, strain vph1, hits give low values 1.03 | S. cerevisiae deletion strains, locus YOR290C, strain snf2, hits give low values 0.985 | S. cerevisiae deletion strains, locus YOR316C, strain cot1, hits give low values 1.01 | S. cerevisiae deletion strains, locus YPL051W, strain arl3, hits give low values 1.03 | S. cerevisiae deletion strains, locus YPL078C, strain atp4, hits give low values 1.04 | S. cerevisiae deletion strains, locus YPL106C, strain sse1, hits give low values 1 | S. cerevisiae deletion strains, locus YPL240C, strain hsp82, hits give low values 1.02 | S. cerevisiae deletion strains, locus YPL241C, strain CIN2, hits give low values 0.998 and 0.996 | S. cerevisiae deletion strains, locus YPL256C, strain CLN2, hits give low values 1.01 | S. cerevisiae deletion strains, locus YPR119W, strain clb2, hits give low values 1.01 | S. cerevisiae deletion strains, locus YPR141C, strain kar3, hits give low values 1.01 | S. cerevisiae deletion strains, locus YPR163C, strain tif3, hits give low values 1.02 | S. cerevisiae deletion strains, locus YPR167C, strain met16, hits give low values 1.02 | S. cerevisiae deletion strains, strain wtn01, hits give low values 1.01 | S. cerevisiae strains, strain wild type, hits give low values 1
active: S. cerevisiae deletion strains, locus YLR262C, strain YPT6, hits give low values 1.41 [resistant]
